Shiga toxin inh = A qHTS for Small Molecule Inhibitors of Shiga Toxin; hit rate 9.2% among 290,000; Vero cells, Shiga toxin protein synthesis inhibition reporter; AID 2315, 2010; inhibition, % at 38.7 µM; in the data active = inhibition mostly above about 28%, no sharp cut-off; inactive = mostly below about 43%
Pf growth 48h = Primary qHTS for delayed death inhibitors of the malarial parasite plastid, 48 hour incubation; P. falciparum luciferase growth in erythrocytes, 48 h; Potency, µM (series often up to 28.7 µM), usual class: inhibitors; hit rate 5.9% among 310,000; AID 504832, 2011
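Compounds are pin-transferred into medium, infected erythrocytes (2% hematocrit, 0.1% parasitemia final) are added, and plates sit one parasite generation at 37 C in 5% CO2. Detection reagent is then added and luminescence measured.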
NS1 function inh = qHTS Assay for Inhibitors of Influenza NS1 Protein Function; Potency, µM (top dose mostly 46.1 µM); AID 2326, 2010; hit rate 0.4% among 270,000; calls by dose curve; also: actives are rising curves; nearly all actives have a fitted effect of over 50% in size
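Growth recovery, yeast-based: influenza A NS1 expressed in S. cerevisiae causes slow growth, and suppressors are detected by OD600. The parent strain without NS1 is used as positive control.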
Pf growth 96h = Primary qHTS for delayed death inhibitors of the malarial parasite plastid, 96 hour incubation; P. falciparum luciferase reporter growth, 96 h; Potency, µM (highest dose often 28.7 µM), most hits filed as inhibitors; hit rate 6.9% among 320,000; AID 504834, 2011
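Luminescence readout: decreased luciferase signal marks inhibited growth of reporter-expressing P. falciparum in infected red cells (2% hematocrit, 0.05% parasitemia final), exposed to compound two generations (96 h, 37 C, 5% CO2).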
Cycloheximide cs = Cycloheximide Counterscreen for Small Molecule Inhibitors of Shiga Toxin | cell reporter, cycloheximide protein synthesis inhibition counterscreen | max response, % | hit rate 12% among 300,000 | AID 2314, 2010; in the data active = max response mostly above about 13%, no sharp cut-off; inactive = mostly below about 14%; also: read at 38.3 µM for the half of the compounds with a filed dose
Sm TGR block = qHTS Assay for the Inhibitors of Schistosoma Mansoni Peroxiredoxins; Potency, µM (highest dose often 114 µM), usual class: inhibitors; purified TGR, DTNB reduction, TNB absorbance 405 nm; hit rate 3% among 360,000; also: nearly all actives have a fitted effect of over 60% in size
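Kinetic colorimetric format: TGR-catalysed, NADPH-driven DTNB reduction monitored via TNB absorbance. Enzyme dispensed at 20 nM; compound exposure 15 min at room temperature before reaction start.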
Each line names hits and unclear results; the compound was inactive in the other large screens; ! = repeats disagree. This is a sample that favours compounds with a hit; in the whole collection about 21% have one here. Unless noted, calls follow the shape of the dose curve; as a rule, active = well fitted curve in the direction sought with a large enough effect; inconclusive = small, poorly fitted or top-dose-only effect, or another doubt; inactive = no such curve, though single readings can be large; an effect the other way counts as inactive or inconclusive.

CS(=O)(=O)c1cccc(NC(=O)C2CCCN2S(=O)(=O)c2ccc(F)cc2)c1 (centres undefined)	none
CC(C)(C)NC(=O)NCCc1ccccc1	Shiga toxin inh 59, Cycloheximide cs 36
O=C(CCCn1c(=O)c2sccc2n(Cc2cccc(Cl)c2)c1=O)NCc1ccc2c(c1)OCO2	none (no result: Shiga toxin inh, Pf growth 48h, NS1 function inh, Pf growth 96h, Cycloheximide cs)
COc1cc(OC)c(OC)cc1CNC(=O)c1cc(S(=O)(=O)N2CCOCC2)ccc1F	Pf growth 48h inconclusive (no result: Shiga toxin inh, NS1 function inh, Cycloheximide cs)
Cn1cc([N+](=O)[O-])c(C(=O)NCC(=O)O)n1	none
COC(=O)C1=C(C)NC2=C(C(=O)CC(C)(C)C2)C1c1ccccn1 (centres undefined)	Pf growth 96h 9.3µM
COc1cccc(C(=O)Nc2ccc(N(C)C)cc2)c1OC	Shiga toxin inh 124, Cycloheximide cs 39, Sm TGR block inconclusive (no result: Pf growth 96h)
O=S(=O)(c1ccc2c(c1)OCCO2)N1CCCN(S(=O)(=O)c2c(F)cccc2F)CC1	Pf growth 96h inconclusive (no result: NS1 function inh)
O=C(O)c1cc(-c2ccc(Br)s2)nc2ccccc12	Shiga toxin inh 34.1, Pf growth 96h inconclusive, Cycloheximide cs 17.1
COc1ccc2c(c1)sc(=NC(=O)CS(=O)(=O)c1ccc(F)cc1)n2C	Pf growth 48h 9.3µM, Pf growth 96h 4.1µM (no result: Shiga toxin inh, NS1 function inh, Cycloheximide cs)
CCc1nnc(NS(=O)(=O)c2ccc(NC(=O)c3cccc(Br)c3)cc2)s1	none
O=[N+]([O-])c1ccc(C2CN=C(Nc3ccccc3)S2)cc1 (centres undefined)	Shiga toxin inh 77, Cycloheximide cs 57 (no result: NS1 function inh)
N#Cc1ccc(Oc2ccc(-c3cnc4ccccc4n3)cc2)cc1C#N	none
Cc1cccc(NC(=S)/N=C(\N)Nc2nc(C)c3ccc(C)cc3n2)c1	Pf growth 48h 13.1µM, Pf growth 96h inconclusive
COc1ccc(OC)c(-c2csc(N(CC3CCCO3)C(=O)Cc3ccccc3)n2)c1 (centres undefined)	Pf growth 48h inconclusive, Pf growth 96h 1.85µM
O=C(NCC(=O)N1CCCCCCC1)c1ccc(Cl)cc1	none (no result: Shiga toxin inh, NS1 function inh, Cycloheximide cs)
COc1cc(OC)c(NC(=O)N2CCC(CN3CCCC3)CC2)cc1Cl	none (no result: Shiga toxin inh, Pf growth 48h, NS1 function inh, Pf growth 96h, Cycloheximide cs)
O=C(Cn1cc([N+](=O)[O-])cn1)Nc1cccnc1	Pf growth 96h inconclusive (no result: NS1 function inh)
CC(=O)Nc1cc(C)c2nc(NC(C)=O)sc2c1	Shiga toxin inh 60.1, Cycloheximide cs 29.9
Oc1ccccc1C1Nc2cccc3cccc(c23)N1	Pf growth 48h 13.1µM, Sm TGR block 17.8µM
O=C(c1ccco1)N1CCN(C2CC(=O)N(c3ccccc3)C2=O)CC1 (centres undefined)	Sm TGR block 50µM (no result: Pf growth 48h)
CSc1ccc(C2c3[nH]c4ccccc4c3CCN2C(=O)c2cc(C)n(C)n2)cc1 (centres undefined)	Shiga toxin inh 81, Pf growth 48h inconclusive, Cycloheximide cs 34 (no result: Sm TGR block)
Cc1nn2cc(-c3ccccc3)nc2[nH]c1=O	Pf growth 48h inconclusive, Pf growth 96h 0.657µM
O=c1[nH]c2cc3c(cc2cc1C(c1nnnn1CC1CCCO1)N1CCCC1)OCO3 (centres undefined)	Pf growth 96h inconclusive
O=C(/C=C/c1cccc(Br)c1)NC1CCN(Cc2ccccc2)CC1	Pf growth 48h inconclusive, Pf growth 96h inconclusive
Cc1ccc(SCC(=O)Nc2cccc(S(=O)(=O)N3CCOCC3)c2)cc1C	Pf growth 48h 17µM, Pf growth 96h inconclusive (no result: Shiga toxin inh, NS1 function inh, Cycloheximide cs)
CCOC(=O)c1ccc(NC(=S)N(CCCN2CCCC(C)C2)Cc2ccco2)cc1 (centres undefined)	Pf growth 48h inconclusive, Pf growth 96h inconclusive
COc1ccc(CC(=O)NC2CC(C)(C)NC(C)(C)C2)cc1OC	none
Cc1nc(Cl)sc1C(=O)Nc1cccc(Cl)c1	Pf growth 96h inconclusive, Cycloheximide cs 31 (no result: Shiga toxin inh)
Nc1ccc(N2CCN(c3ccc(Cl)c(Cl)c3)CC2)cc1	Shiga toxin inh 24.2, NS1 function inh inconclusive, Pf growth 96h inconclusive
O=C(NC1CC1)c1cc2ccccc2o1	Shiga toxin inh 43, Cycloheximide cs 15
CN(CC(=O)Nc1ccc(F)c(F)c1F)C(=O)Cc1ccc2c(c1)OCCO2	none
CCN1/C(=C\C=C\C2=[N+](CC)c3ccccc3C2(C)C)C(C)(C)c2ccccc21	Pf growth 96h 0.15µM (no result: Pf growth 48h)
CC(OC(=O)Cc1c(F)cccc1Cl)C(=O)NC1CCCCC1C (centres undefined)	Pf growth 96h inconclusive (no result: Shiga toxin inh, NS1 function inh, Cycloheximide cs)
Cc1ccc(S(=O)(=O)/N=C(\N)Nc2nc(C)c3ccccc3n2)cc1	Cycloheximide cs 20.5

Bioassay records (PubChem BioAssay)
